Test results taken from PubChem BioAssay (NCI).
Compounds without any hit were thinned out: in the full panel of roughly 83,000, 20% have a hit.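 48-hour exposure, single concentration, 96-well plates; percent growth endpoint where 0 means no net growth. Active: below 10.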 Unmarked numbers belong to inactive results. The source made the active and inactive calls.

Assays:
Test in all cases: NCI-60 one-dose screen, 48 h (100 = growth as untreated, 0 = no growth, -100 = all killed)
Conditions in all cases: 10 µM unless noted
NCI-H23 lung = system: NCI-H23 lung
NCI-H226 lung = system: NCI-H226 lung
NCI-H322M lung = system: NCI-H322M lung
HOP-62 NSCLC = system: HOP-62 NSCLC
NCI-H460 lung = system: NCI-H460 lung
HOP-92 NSCLC = system: HOP-92 NSCLC
NCI-H522 lung = system: NCI-H522 lung
A549/ATCC NSCLC = system: A549/ATCC NSCLC
786-0 renal = system: 786-0 renal
COLO 205 colon = system: COLO 205 colon
DU-145 prostate = system: DU-145 prostate
K-562 leukemia = system: K-562 leukemia
MALME-3M melanoma = system: MALME-3M melanoma
MDA-MB-231 breast = system: MDA-MB-231 breast
RXF 393 renal = system: RXF 393 renal
SF-268 CNS = system: SF-268 CNS
SF-295 CNS = system: SF-295 CNS
SF-539 CNS = system: SF-539 CNS
UACC-257 melanoma = system: UACC-257 melanoma
M14 melanoma = system: M14 melanoma

Structure (SMILES)	growth (NCI-H23 lung)	growth (NCI-H226 lung)	growth (NCI-H322M lung)	growth (HOP-62 NSCLC)	growth (NCI-H460 lung)	growth (HOP-92 NSCLC)	growth (NCI-H522 lung)	growth (A549/ATCC NSCLC)	growth (786-0 renal)	growth (COLO 205 colon)	growth (DU-145 prostate)	growth (K-562 leukemia)	growth (MALME-3M melanoma)	growth (MDA-MB-231 breast)	growth (RXF 393 renal)	growth (SF-268 CNS)	growth (SF-295 CNS)	growth (SF-539 CNS)	growth (UACC-257 melanoma)	growth (M14 melanoma)
O=C1Nc2ccc(F)cc2/C1=C\C(=O)c1ccc(NS(=O)(=O)c2ccccc2)cc1	84.3%	95.6%	93.8%	103%	101%	82.7%	70.2%	97.4%	98.6%	113%	92.1%	49.1%	79.7%	90.4%	72.3%	97.9%	96.4%	97.5%	95.9%	90.7%
NC(=O)c1ncn2c(=O)n(CCF)nnc12	94.5%	68.5%	78%	53.5%	54.9%	99.3%	82.7%	99%	61.3%	57.4%	38.6%	26.7%	72.8%	66.8%	96.6%	57.3%	34.7%	63.9%	80.9%	33.9%
CCCNNC(=O)c1ccc(-c2ccc(NC(=O)CCCCCCC(=O)N[C@H](C(=O)N3C[C@H](O)C[C@H]3C(=O)N[C@@H](C)c3ccc(-c4scnc4C)cc3)C(C)(C)C)cc2)cc1	37.3%	46.5%	34.7%	27.8%	31.8%	-26.7% (active)	10%	72.4%	36.9%	-31.1% (active)	32.4%	15.5%	32%	24.1%	-33% (active)	46.3%	46.8%	27.3%	23.6%	39.8%
COCCOc1ccc2ncc(C#Cc3cncc(C(=O)Nc4ccc(CN5CCN(C)CC5)c(C(F)(F)F)c4)c3)n2n1	-48.7% (active)	-12.7% (active)	18.7%	18.4%	0.556% (active)	-44.1% (active)	-56.4% (active)	10.3%	-15.3% (active)	-32.7% (active)	7.72% (active)	-18% (active)	-72.3% (active)	-28.5% (active)	-91.2% (active)	-19.6% (active)	31%	8.57% (active)	28.1%	-90.5% (active)
CSc1ccc(C(=NNS(=O)(=O)c2ccc(C)cc2)c2ccc(Cl)cc2)cc1	94%	98%	92.7%	98.6%	104%	86.9%	94.4%	99.6%	104%	119%	108%	94.6%	89.9%	104%	101%	95.3%	96.9%	102%	100%	103%
CCCCCCCCCCCC(=O)NC(C)(C)C(=O)N1CCCC1C(=O)NC(C)(C)C(=O)NC(C)(C)C(=O)N1CCCC1C(=O)NC(C)(C)C(=O)NC(C)(C)C(=O)N1CCCC1C(=O)NC(C)C(=O)NCCC(=O)NC(C)C(=O)NC(C)(C)C(=O)NC(C)(C)C(=O)NC(C)(C)C(=O)NCCC(=O)NC(C)(C)C(=O)NC(C)(C)C(=O)NC(C)(C)C(=O)NC(C)C(=O)NCCC(=O)O (stereo not given)	-92.9% (active)	-61.8% (active)	-99.6% (active)	-93.3% (active)	-79.7% (active)	-96% (active)	-89.8% (active)	-77.9% (active)	-96.3% (active)	-89.2% (active)	-99.4% (active)	-65.4% (active)	-89.4% (active)	-87.5% (active)	-94.5% (active)	-60.6% (active)	-97.1% (active)	-92% (active)	-91.8% (active)	-97.3% (active)
C#CCN(C)CCCOc1ccc(NC(=O)CCCCCCCCC(=O)NO)cc1Cl	54.2%	73.2%	92.2%	77.6%	81.8%	64.8%	51.9%	72.9%	87.9%	76.1%	81.7%	40.7%	45.9%	89.5%	37.3%	97.8%	50.2%	74.5%	42.8%	72.9%
N#Cc1c(-c2ccc(Br)cc2)cc(-c2c[nH]c3ccccc23)nc1N	51.3%	60%	67.6%	42.5%	16.7%	43.6%	11%	42.1%	79.7%	51.5%	70%	18.6%	73.9%	46%	25.9%	56.9%	52.4%	43%	94.4%	44.6%
COC(=O)c1cccc(NC2=C(Cl)C(=O)C(C)=C(C)C2=O)c1	92.4%	85.9%	100%	94.8%	101%	33.9%	95.8%	115%	104%	114%	110%	5.25% (active)	95.8%	36.5%	104%	97.4%	108%	99.3%	108%	92.3%
C#C[C@]1(O)CC[C@H]2[C@@H]3CC=C4c5sc(Nc6cc(C)cc(C)c6)nc5CC[C@]4(C)[C@H]3CC[C@@]21C	14.8%	38.6%	40.9%	20.5%	12.2%	31.4%	42.7%	21.1%	-31.2% (active)	-13.3% (active)	45.4%	0.356% (active)	-4.28% (active)	33.5%	-77.2% (active)	22.3%	-71.7% (active)	-47.7% (active)	16%	-60.2% (active)
CN(C)CCNc1ccc2ncc(C#Cc3cncc(C(=O)Nc4ccc(CN5CCN(C)CC5)c(C(F)(F)F)c4)c3)n2n1	-62.4% (active)	33.4%	6.14% (active)	-37.2% (active)	9.62% (active)	-4.93% (active)	-61.8% (active)	29.1%	4.34% (active)	-32.3% (active)	18.9%	2.29% (active)	17.4%	-18.2% (active)	-75.1% (active)	-50.9% (active)	45.2%	-71.8% (active)	74.9%	54.1%
O=C(O)c1ccc(-n2c(=O)n(-c3cccc(C(F)(F)F)c3)c(=O)c3cc(-c4ccc(F)cc4F)ccc32)cc1	-4.43% (active)	10.4%	8.23% (active)	6.54% (active)	5.81% (active)	-28.5% (active)	-7.88% (active)	10%	22.3%	65.1%	25.9%	5.71% (active)	-12.8% (active)	-25.8% (active)	-1.85% (active)	22.1%	-12.6% (active)	17.8%	-1.96% (active)	18.6%
CC(C)Sc1nc(-c2ccccc2)c(C#N)c(N2CCOCC2)n1	65%	55.1%	38.1%	63.7%	42.2%	73.2%	82.5%	37.2%	11.9%	74%	83.1%	62.4%	36.5%	63.7%	45.7%	79%	51.1%	50.2%	97.5%	96.9%
C=CCSC1=NC2C(N(CC)C(=O)N2CC)N1/N=C/C=C/c1ccccc1OC (stereo not given)	84%	78.3%	102%	80.7%	84.3%	68.4%	57.2%	69.8%	98.5%	83.1%	92.2%	28%	72.2%	82.5%	79.3%	89.2%	58.5%	78.1%	83%	72.6%
COc1ccc(NC(=O)CCCCCCNC(=O)C(O)(O)C(F)(F)F)cc1	53.2%	84.1%	66.1%	28.3%	40.2%	28.5%	0.885% (active)	46.3%	52.9%	9.56% (active)	28.7%	21.7%	18.8%	59.5%	0.972% (active)	56.5%	24.3%	48.7%	48.7%	49.6%
